Test results from PubChem BioAssay (EPA / NIEHS).
Inconclusive results are not listed. Active and inactive are the calls of the source. How the source made its calls: active means hit-call score of the fitted dose curve at least 0.9, where 1 is the maximum; inconclusive means response in the unintended direction; inactive means score below 0.9.

Target: Cellular tumor antigen p53 (Homo sapiens) (UniProt P04637)
Test: TOX21_p53_BLA_p5_ratio: Tox21 HCT-116 p53 Agonism Beta-lactamase Assay, Ratio, Phase 5 (AID 2283599)
Method in brief: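 Beta-lactamase reporter ratio (blue 460 nm over green 530 nm, 405 nm excitation) after 2 h CCF4-AM loading, in HCT-116 cells exposed 16 h at 37 C to compounds pinned at 217-fold dilution. Increases relative to DMSO baseline scored.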

Sequence of Cellular tumor antigen p53 (Homo sapiens) (P04637 whole entry, looked up): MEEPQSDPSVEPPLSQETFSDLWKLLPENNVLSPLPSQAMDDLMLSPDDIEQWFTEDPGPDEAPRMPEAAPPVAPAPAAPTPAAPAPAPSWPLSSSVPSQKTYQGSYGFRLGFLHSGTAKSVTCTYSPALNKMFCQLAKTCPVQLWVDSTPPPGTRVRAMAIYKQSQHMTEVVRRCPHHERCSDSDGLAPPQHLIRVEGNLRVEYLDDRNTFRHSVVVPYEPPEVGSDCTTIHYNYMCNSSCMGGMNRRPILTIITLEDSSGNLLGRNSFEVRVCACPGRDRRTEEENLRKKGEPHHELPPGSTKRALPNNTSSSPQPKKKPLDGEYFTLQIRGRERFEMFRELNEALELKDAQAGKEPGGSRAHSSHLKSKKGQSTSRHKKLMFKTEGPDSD

Row | SMILES | outcome | AC50
1 | CO/N=C(\C(=O)N[C@@H]1C(=O)N2C(C(=O)O)=C(CSc3nc(C)c(CC(=O)O)s3)CS[C@H]12)c1csc(N)n1 | inactive | 
2 | N[C@H](C(=O)O)[C@@H](O)c1ccc(O)c(O)c1 | inactive | 
3 | CN(C)c1ccc(SC#N)cc1 | inactive | 
4 | O=C(c1ccc(F)cc1)C1CCN(CCn2c(=S)[nH]c3ccccc3c2=O)CC1 | inactive | 
5 | C[n+]1ccn(Cc2ccccc2)c1 | inactive | 
6 | O=C(CCN1CCN(CCO)CC1)N1c2ccccc2Sc2ccc(C(F)(F)F)cc21 | inactive | 
7 | CCN(CC)CCNC(=O)c1cc(S(C)(=O)=O)ccc1OC | inactive | 
8 | CC=C(Cl)Cl | inactive | 
9 | O=C1CCCc2ccccc21 | inactive | 
10 | C/C(=C\C(=O)OCCCCCCCCC(=O)O)C[C@@H]1OC[C@H](C[C@@H]2O[C@H]2[C@@H](C)[C@H](C)O)[C@@H](O)[C@H]1O | inactive | 
11 | CC(C)(O/N=C(\C(=O)N[C@@H]1C(=O)N2C(C(=O)[O-])=C(C[n+]3ccccc3)CS[C@H]12)c1csc(N)n1)C(=O)O | inactive | 
12 | OCc1c2ccccc2cc2ccccc12 | inactive | 
13 | Nc1nc2c(ncn2COC(CO)CO)c(=O)[nH]1 | inactive | 
14 | CC(=O)c1ccc2ccc3ccccc3c2c1 |  | 80.9 µM (active)
15 | Nc1ccc(C(=O)O)c(O)c1 | inactive | 
16 | O=C(O)C(O)[C@H](O)[C@@H](O)[C@H](O)[C@H](O)CO (stereo not given in full) | inactive | 
17 | Cn1nnnc1SCC1=C(C(=O)O)N2C(=O)[C@@H](NC(=O)[C@H](O)c3ccccc3)[C@H]2SC1 | inactive | 
18 | Nc1nc(N)c(-c2ccccc2)s1 | inactive | 
19 | CC(C)(O)c1ccccc1 | inactive | 
20 | CNC1(C)C2CCC(C2)C1(C)C (stereo not given) | inactive | 
21 | O=C(O)[C@H]1/C(=C/CO)O[C@@H]2CC(=O)N21 | inactive | 
22 | CN1CCN(C2=Nc3ccccc3Oc3ccc(Cl)cc32)CC1 | inactive | 
23 | N=C(N)c1ccc(C=Cc2ccc(C(=N)N)cc2O)cc1 | inactive | 

System: not listed separately
Test: TOX21_p53_BLA_p5_viability: Viability Assessment in the Tox21 HCT-116 p53 Agonism Beta-lactamase Assay, Phase 5 (AID 2283600)
Method in brief: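 Viability is taken from cellular ATP content, measured by luciferase luminescence in the same wells after the beta-lactamase ratio read. Cells are seeded at 4000 per well and exposed to DMSO-dissolved compounds, diluted 217-fold, for 16 h.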

Row | SMILES | outcome
24 | CO/N=C(\C(=O)N[C@@H]1C(=O)N2C(C(=O)O)=C(CSc3nc(C)c(CC(=O)O)s3)CS[C@H]12)c1csc(N)n1 | inactive
25 | N[C@H](C(=O)O)[C@@H](O)c1ccc(O)c(O)c1 | inactive
26 | CCN(CCCc1ccccc1)CCCc1ccccc1 | inactive
27 | C[n+]1ccn(Cc2ccccc2)c1 | inactive
28 | CCN(CC)CCNC(=O)c1cc(S(C)(=O)=O)ccc1OC | inactive
29 | O=C1CCCc2ccccc21 | inactive
30 | C/C(=C\C(=O)OCCCCCCCCC(=O)O)C[C@@H]1OC[C@H](C[C@@H]2O[C@H]2[C@@H](C)[C@H](C)O)[C@@H](O)[C@H]1O | inactive
31 | NS(=O)(=O)c1ccccc1Cl | inactive
32 | O=C1CCN(c2ccccc2)N1 | inactive
33 | CC(C)(O/N=C(\C(=O)N[C@@H]1C(=O)N2C(C(=O)[O-])=C(C[n+]3ccccc3)CS[C@H]12)c1csc(N)n1)C(=O)O | inactive
34 | Nc1nc2c(ncn2COC(CO)CO)c(=O)[nH]1 | inactive
35 | Cc1nc2ccccc2s1 | inactive
36 | CCCCOC(=O)C(=O)Nc1cccc(-c2nn[nH]n2)c1 | inactive
37 | O=C(O)C(O)[C@H](O)[C@@H](O)[C@H](O)[C@H](O)CO (stereo not given in full) | inactive
38 | Cn1nnnc1SCC1=C(C(=O)O)N2C(=O)[C@@H](NC(=O)[C@H](O)c3ccccc3)[C@H]2SC1 | inactive
39 | Nc1nc(N)c(-c2ccccc2)s1 | inactive
40 | CCCCOCCCC | inactive
41 | C[N+]1(C)CCN(CC(O)(c2ccccc2)C2CCCCC2)CC1 (stereo not given) | inactive
42 | CNC[C@@H]1CC[C@@H](N)[C@@H](O[C@H]2[C@H](O)[C@@H](O[C@H]3OC[C@](C)(O)[C@H](NC)[C@H]3O)[C@H](N)C[C@@H]2N)O1 | inactive
43 | Cc1cc(C)cc([N+](=O)[O-])c1 | inactive
44 | CNC1(C)C2CCC(C2)C1(C)C (stereo not given) | inactive
45 | N=C(N)c1ccc(C=Cc2ccc(C(=N)N)cc2O)cc1 | inactive
